PubChem BioAssay (NCI)
The panel holds about 79,000 compounds, 15% with a hit somewhere; the sample as a whole holds those more often. Activity calls are given as the source filed them. No stated cut-off is given here; in the data, active means growth inhibition above about 70%; inactive means the rest.

Experiment: NCI Yeast Anticancer Drug Screen. Data for the mec2-1 strain (AID 157)
Conditions: S. cerevisiae mec2-1 strain, at 50.0 µM, active compounds read high
Method in brief: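 Each compound was tested on mec2-1 yeast, a strain altered in DNA damage repair or cell cycle control. Growth inhibition is reported relative to vehicle.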
For CC(=O)Oc1ccccc1C(=O)/C=C/c1ccccc1, the growth inhibition was 17.4% (inactive).
In the case of CN(C)C(=S)/N=c1\ssc(=S)n1-c1ccccc1, the growth inhibition was -8.8% (inactive).
In the case of CCOC(=O)C(NS(=O)(=O)c1ccccc1)(C(F)(F)F)P(=O)(OCC(C)C)OCC(C)C (configuration not stated), the growth inhibition was 96.1% (active).
With CC(C)Nc1nc(NC(C)C)c2cnn(-c3ccccc3)c2n1 the growth inhibition was 83.9% (active).
With CCCCCCCCC1(OCCCS(=O)(=O)O)COc2ccccc2OCCOCCOc2ccccc2OC1 the growth inhibition was 87% (active).
In the case of Oc1ccc2c(c1)Cc1ccccc1-2, the growth inhibition was 87.1% (active).
For CCOC(=O)N1C2C=CC(=O)C(C=C2)N1C(=O)OCC (configuration not stated), the growth inhibition was 85.5% (active).
In the case of CC(=O)OCc1ccc2c(c1)C(O)NC(=O)O2 (configuration not stated), the growth inhibition was 21.9% (inactive).
For CC(C)=CCc1ccc(O)cc1, the growth inhibition was 25.1% (inactive).
For CCCCCCCCC(=O)Cl, the growth inhibition was 47.9% (inactive).
In the case of O=S1(=O)C(C(O)(c2ccccc2)c2ccccc2)CCCN1c1ccccc1 (configuration not stated), the growth inhibition was 31.4% (inactive).
For CCCCCCCCCCCCNCC(=O)O, the growth inhibition was 87.6% (active).
For CC(C)=CCc1c2c(c(O)c3c(=O)c(-c4ccc(O)cc4O)coc13)C=CC(C)(C)O2, the growth inhibition was 86% (active).
With O=C(CCC(O)(c1ccccc1)c1ccccc1)c1ccccc1 the growth inhibition was -11.9% (inactive).
For CS(=O)(=O)OCCN(CCOS(C)(=O)=O)c1ccc(C=Nc2ccc(-c3csc(-c4ccc(Br)cc4)n3)cc2)cc1, the growth inhibition was 97.2% (active).
In the case of O=P(O)(CN1CCN(CP(=O)(O)c2ccccc2)CCN(CP(=O)(O)c2ccccc2)CC1)c1ccccc1, the growth inhibition was 81.8% (active).
In the case of CC(C)c1ccc2c(c1)CCC1C(C)(CN)CCCC21C (configuration not stated), the growth inhibition was 99.6% (active).
